Experimental data from PubChem BioAssay.
Active and inactive are the calls of the source.

Assays:
[1] = small molecules captured by biotinylated probe aFSTL3 – biochemical, small-molecule microarray, fluorescence 635/667, stem cell growth factor project, primary screen (AID 1064); conditions: higher = more signal;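 further: measures binding of the biotinylated anti-FSTL3 antibody to printed compounds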
[2] = binders from COS7 lysate, DM2A8 probe, primary screen, torsin A project, cell lysate, small-molecule microarray, fluorescence 635/667 (AID 1065); conditions: higher = more signal, COS7 lysate expressing mutant human TOR1A
[3] = small molecules captured by biotinylated probe aFGF2 – biochemical, small-molecule microarray, fluorescence 635/667, stem cell growth factor project, primary screen (AID 1067); conditions: higher = more signal;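 further: measures binding of biotinylated aFGF2 protein to printed compounds on slides; z-score merges feature fluorescence and signal-to-noise across triplicate slides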
[4] = small molecules captured by biotinylated probe aFGF10 – biochemical, small-molecule microarray, fluorescence 635/667, stem cell growth factor project, primary screen (AID 1071); conditions: higher = more signal;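 further: score merges 667 nm spot intensity and signal to noise from triplicate slides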
[5] = target: Neurogenic locus notch homolog protein 2 (Homo sapiens) (UniProt Q04721); assay: small molecules binding Notch2 protein – biochemical, small-molecule microarray, 635 nm fluorescence, stem cell growth factors, primary screen (AID 1073); conditions: higher = more signal
[6] = target: Pro-neuregulin-1, membrane-bound isoform (Homo sapiens) (UniProt Q02297); assay: small molecules binding neuregulin-1 protein – biochemical, small-molecule microarray, fluorescence 635/667, psychiatric disease protein project, primary screen (AID 1075); conditions: NRG1 binding, 635 nm fluorescence, higher = more signal;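 further: score combines 667 nm spot fluorescence with signal to noise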
[7] = test system: Neuregulin-1 EGF-like domain; assay: small molecules binding NRG1 EGF domain – biochemical, small-molecule microarray, 635 nm fluorescence, primary screen (AID 1081); conditions: higher = more signal;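 further: binding of the protein to compounds printed on small-molecule microarray slides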
[8] = FRG1 expression reporter modulators in myotubes – cell-based, C2C12 myotubes, firefly/Renilla luciferase, luminescence, FRG1 inhibition for FSHD, primary screen (AID 1084); conditions: FRG1 promoter luciferase, higher = more signal, called active from +8 up or from −8 down
[9] = small molecules captured by biotinylated probe aFST – biochemical, small-molecule microarray, fluorescence 635/667, stem cell growth factor project, primary screen (AID 1086); conditions: higher = more signal;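 further: score merges 667 nm fluorescence with signal-to-noise of each printed compound spot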
[10] = binders of probe aHhip on microarray, primary screen, stem cell growth factor project, biochemical, small-molecule microarray, fluorescence 635/667 (AID 1087); conditions: higher = more signal;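 further: score merges spot fluorescence at 667nm with spot signal to noise ratio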

Chain of Pro-neuregulin-1, membrane-bound isoform (Homo sapiens) (Q02297 whole entry, looked up, the tested form may be a part, canonical isoform): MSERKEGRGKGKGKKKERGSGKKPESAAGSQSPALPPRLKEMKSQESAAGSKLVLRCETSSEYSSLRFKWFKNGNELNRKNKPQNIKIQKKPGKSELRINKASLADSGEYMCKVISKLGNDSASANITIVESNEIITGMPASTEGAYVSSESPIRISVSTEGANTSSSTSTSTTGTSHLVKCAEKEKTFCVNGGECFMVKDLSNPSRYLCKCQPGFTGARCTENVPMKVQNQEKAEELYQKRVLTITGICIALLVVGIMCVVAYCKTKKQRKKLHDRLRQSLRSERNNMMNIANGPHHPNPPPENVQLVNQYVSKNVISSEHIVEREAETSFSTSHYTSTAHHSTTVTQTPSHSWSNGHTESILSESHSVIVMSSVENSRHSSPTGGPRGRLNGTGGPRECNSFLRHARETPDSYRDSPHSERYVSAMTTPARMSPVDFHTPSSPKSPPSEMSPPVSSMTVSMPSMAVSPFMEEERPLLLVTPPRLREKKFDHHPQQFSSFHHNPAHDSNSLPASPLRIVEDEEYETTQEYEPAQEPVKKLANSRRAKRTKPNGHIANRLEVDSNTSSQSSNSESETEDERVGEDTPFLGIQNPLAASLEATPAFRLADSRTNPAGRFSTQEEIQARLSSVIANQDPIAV
Chain of Neurogenic locus notch homolog protein 2 (Homo sapiens) (Q04721 whole entry, looked up, canonical isoform): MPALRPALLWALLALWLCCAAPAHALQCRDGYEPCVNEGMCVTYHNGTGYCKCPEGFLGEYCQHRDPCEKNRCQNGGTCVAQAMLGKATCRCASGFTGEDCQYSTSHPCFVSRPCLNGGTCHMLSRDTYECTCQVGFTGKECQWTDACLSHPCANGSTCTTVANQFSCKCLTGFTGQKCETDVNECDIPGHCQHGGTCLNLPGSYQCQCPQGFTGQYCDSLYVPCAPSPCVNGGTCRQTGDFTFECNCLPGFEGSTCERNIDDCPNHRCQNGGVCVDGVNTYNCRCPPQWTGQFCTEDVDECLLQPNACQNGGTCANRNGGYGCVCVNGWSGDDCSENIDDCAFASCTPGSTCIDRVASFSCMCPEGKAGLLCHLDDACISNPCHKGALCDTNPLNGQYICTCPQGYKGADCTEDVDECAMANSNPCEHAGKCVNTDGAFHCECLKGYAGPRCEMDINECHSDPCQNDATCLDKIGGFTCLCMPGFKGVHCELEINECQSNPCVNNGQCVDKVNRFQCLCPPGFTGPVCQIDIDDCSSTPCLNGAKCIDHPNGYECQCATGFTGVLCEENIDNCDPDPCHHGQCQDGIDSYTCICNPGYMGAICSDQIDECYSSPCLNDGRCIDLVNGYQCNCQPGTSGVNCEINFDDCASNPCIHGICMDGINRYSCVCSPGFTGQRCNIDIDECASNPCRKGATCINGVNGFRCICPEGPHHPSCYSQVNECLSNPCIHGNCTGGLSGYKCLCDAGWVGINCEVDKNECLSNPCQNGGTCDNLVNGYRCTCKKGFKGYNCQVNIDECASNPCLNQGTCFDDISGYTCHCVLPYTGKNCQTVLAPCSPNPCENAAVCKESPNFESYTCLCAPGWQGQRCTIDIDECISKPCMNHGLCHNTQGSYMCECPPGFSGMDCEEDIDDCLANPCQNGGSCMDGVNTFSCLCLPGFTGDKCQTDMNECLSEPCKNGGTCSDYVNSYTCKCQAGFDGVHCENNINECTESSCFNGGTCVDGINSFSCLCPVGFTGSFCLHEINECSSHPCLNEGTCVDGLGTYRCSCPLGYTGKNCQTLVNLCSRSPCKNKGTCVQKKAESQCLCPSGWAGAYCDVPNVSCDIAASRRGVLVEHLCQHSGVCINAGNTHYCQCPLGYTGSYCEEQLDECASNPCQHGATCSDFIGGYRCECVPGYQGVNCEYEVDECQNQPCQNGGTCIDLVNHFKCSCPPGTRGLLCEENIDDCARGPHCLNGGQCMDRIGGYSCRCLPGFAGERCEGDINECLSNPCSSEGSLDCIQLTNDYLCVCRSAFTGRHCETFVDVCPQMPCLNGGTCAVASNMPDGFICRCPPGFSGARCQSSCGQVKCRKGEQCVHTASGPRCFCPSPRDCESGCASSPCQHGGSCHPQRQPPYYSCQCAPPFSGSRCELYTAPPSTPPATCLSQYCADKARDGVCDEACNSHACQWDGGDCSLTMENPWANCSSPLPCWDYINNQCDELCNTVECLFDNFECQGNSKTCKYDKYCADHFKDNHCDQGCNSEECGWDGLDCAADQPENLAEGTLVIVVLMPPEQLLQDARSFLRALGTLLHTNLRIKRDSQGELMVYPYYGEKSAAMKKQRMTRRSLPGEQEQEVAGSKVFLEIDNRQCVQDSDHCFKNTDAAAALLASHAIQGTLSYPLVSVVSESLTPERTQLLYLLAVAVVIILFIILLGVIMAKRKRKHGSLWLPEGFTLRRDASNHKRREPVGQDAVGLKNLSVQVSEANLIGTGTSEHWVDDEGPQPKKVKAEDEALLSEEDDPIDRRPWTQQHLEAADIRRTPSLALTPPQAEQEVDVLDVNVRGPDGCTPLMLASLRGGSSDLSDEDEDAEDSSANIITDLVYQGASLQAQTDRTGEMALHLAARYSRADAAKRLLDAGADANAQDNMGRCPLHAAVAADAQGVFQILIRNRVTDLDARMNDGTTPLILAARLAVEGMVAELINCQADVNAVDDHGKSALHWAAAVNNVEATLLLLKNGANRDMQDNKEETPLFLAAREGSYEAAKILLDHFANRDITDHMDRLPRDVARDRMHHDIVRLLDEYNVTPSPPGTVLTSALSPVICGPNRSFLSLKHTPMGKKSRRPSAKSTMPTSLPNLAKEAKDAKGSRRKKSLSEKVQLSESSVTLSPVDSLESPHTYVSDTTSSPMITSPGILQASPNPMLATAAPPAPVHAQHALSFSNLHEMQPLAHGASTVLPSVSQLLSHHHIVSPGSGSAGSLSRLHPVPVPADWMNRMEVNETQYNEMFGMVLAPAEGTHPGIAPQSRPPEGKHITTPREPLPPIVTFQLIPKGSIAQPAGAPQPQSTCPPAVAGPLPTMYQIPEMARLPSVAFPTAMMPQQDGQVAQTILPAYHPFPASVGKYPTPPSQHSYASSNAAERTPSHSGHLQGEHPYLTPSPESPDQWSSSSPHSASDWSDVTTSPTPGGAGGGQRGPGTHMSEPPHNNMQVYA

SMILES	composite z-score [1]	composite z-score [2]	composite z-score [3]	composite z-score [4]	composite z-score [5]	composite z-score [6]	composite z-score [7]	z-score [8]	composite z-score [9]	composite z-score [10]
COC(=O)[C@@]1(Cc2ccc(F)cc2)[C@H]2c3cc(C(=O)N(C)C)n(CCc4c[nH]c5ccc(OC)cc45)c3C[C@H]2CN1C(=O)c1ccccc1	1.1	1.29	0.181	0.175	1.37	0.88	1.36	1.59 (inactive)	1.34	0.836
CCCC[C@@H]1C[C@H]1[C@@H](NC(=O)c1ccco1)c1ccccc1	1.29	-0.52	-0.171	-0.511	-2.22	-0.44	-0.454	-0.192 (inactive)	-0.945	-0.0275
CC(C)CNC(=O)[C@@]1(C)c2ccccc2C(=O)N(C(C)C)[C@H]1c1ccc(CO)cc1	0.095	-0.456	-0.0803	-0.435	-1.78	0.0276	-0.266	0.0705 (inactive)	-0.37	0.0424
C=CCCN(CC#C[C@H]1Oc2ccccc2S(=O)(=O)N2CCC[C@@H]12)S(=O)(=O)c1ccc(C)cc1	-0.141	-0.0385	-0.0717	0.61	-0.271	0.353	0.476	-4.31 (inactive)	0.0279	0.0373
COc1ccc([Si](C)(C)[C@H]2[C@H](CC(=O)N(CCO)Cc3ccccc3)O[C@@]3(C(=O)N(Cc4cccc(N5C(=O)c6cccc7cccc5c67)c4)c4ccccc43)[C@@H]2C)cc1	-0.184	0.199	-0.0664	0.202	-0.588	0.824	1.2	-3.13 (inactive)	-0.246	-0.236
O=C1OCC=C[C@H]2OC34C=CCN(CCN5CCOCC5)C(=O)[C@H]3N(CCCCCCO)C(=O)[C@@H]4[C@@H]12 (stereo not given in full)	-0.142	0.108	-0.0785	0.0266	-0.157	2.07	1.27	1.69 (inactive)	0.334	-0.364
C[N+](C)(C)CCCC[C@@H]1NC(=O)[C@H]2C[C@@H](C(=O)O)[C@@H](c3cccc(OCCO)c3)N2C1=O	2.11	1.85	0.676	0.788	1.01	2.81	1.44	-0.698 (inactive)	1.65	1.88
COc1ccc([Si](C)(C)[C@H]2[C@H](CC(=O)N3Cc4ccccc4C[C@H]3CO)O[C@@]3(C(=O)N(Cc4cccc(I)c4)c4ccccc43)[C@@H]2C)cc1	-0.0638	2.29	-0.0158	0.142	0.379	0.438	0.853	-2.84 (inactive)	-0.186	0.289
CCN(CC)c1ccc(N2CC=CC34O[C@@H]5C=CCOC(=O)[C@@H]5[C@H]3C(=O)N(CCCCCO)[C@@H]4C2=O)cc1 (stereo not given in full)	0.594	2.08	-0.129	-0.39	-0.866	1.42	1.53	-0.309 (inactive)	-0.409	-0.0618
CCCC[C@@H]1C[C@H]1[C@@H](NC(=O)c1ccccc1)c1ccc(-c2ccccc2)cc1	-0.138	0.535	0.0805	-0.0214	0.294	0.23	0.341	-1.76 (inactive)	0.442	-0.21
COC(=O)c1c(CC[C@@H](CO)NC(=O)Nc2ncn[nH]2)oc(C(=O)Cc2ccccc2)c1C(=O)OC	-0.468	-0.0764	-0.214	0.511	1.21	0.163	0.778	0.004 (inactive)	0.524	0.0722
O=C(NCC(O)CO)[C@@]1(Cc2ccccc2)N=C(c2ccc(OCCCO)cc2)O[C@H]1c1ccccc1 (stereo not given in full)	1.32	0.691	0.16	0.36	-0.0617	1.39	1.26	-1.89 (inactive)	1.08	0.415
O=c1cccc(-c2ccccc2)o1	-0.0048	-0.313	-0.0996	0.062	0.197	-0.356	0.811	2.03 (inactive)	-0.0103	0.113
CCCCN1CC=CC23O[C@@H]4C=CCCOC(=O)C4[C@H]2C(=O)N(CCCO)[C@@H]3C1=O (stereo not given in full)	-0.0115	-0.265	-0.147	-0.609	-1.08	-0.931	-0.053	0.211 (inactive)	-0.277	-0.191
